PubChem BioAssay AID1117359 (Southern Research Institute, 2015)
The whole screen tested about 1,500 compounds, of which about 460 (31%) were called active.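 How the source made its calls: active means viability at or below 80% at any tested concentration, marking the compound as toxic; inactive means the rest.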 The list is a sample of the results. Measured potencies and affinities stand elsewhere.

experiment: THP-1 cell cytotoxicity, dose response, cytotoxicity control for Vif-APOBEC3G degradation inhibitor project, THP-1 cells (AID 1117359); details: THP-1 viability, CellTiter-Glo luminescence, 72 h; series mostly up to 40 µM; viability: at the top concentration

Row | Structure (SMILES) | viability
1 | CCOC(=O)C1=C(COC(=O)/C=C/c2ccco2)NC(=O)NC1C (stereo not drawn) | 96.1% (inactive)
2 | Cc1ccc(NC(=O)CN2C(=O)N/C(=C/c3ccco3)C2=O)cc1 | 106% (inactive)
3 | C=CC1=C(C(=O)O)N2C(=O)C(NC(=O)Cc3ccccc3)C2SC1 (stereo not drawn) | 97.8% (inactive)
4 | Cc1cc(C(=O)NCCCN2CCCC2=O)no1 | 111% (inactive)
5 | CCOC(=O)C1=C(c2ccccc2)NC(=O)NC1c1cc(Cl)c(O)c(OC)c1 (stereo not drawn) | 101% (inactive)
6 | Cc1nc(-c2noc(-c3ccccc3Cl)n2)c(C(F)(F)F)o1 | 86.2% (inactive)
7 | COc1cccc(CC(=O)N2CCCC(CO)(Cc3ccc(F)cc3F)C2)c1 (stereo not drawn) | 80.7% (inactive)
8 | COc1ccc(/C=N/NC(=O)CN2CCN(Cc3ccccc3)CC2)cc1Br | 101% (inactive)
9 | O=C(COc1ccc([N+](=O)[O-])cc1)NC(C(=O)O)C(O)c1cccc([N+](=O)[O-])c1 (stereo not drawn) | 99.7% (inactive)
10 | COc1cc(NC(=O)CSCC(=O)N(C)C2CCCCC2)cc(OC)c1 | 89.8% (inactive)
11 | O=C(O)COc1ccc2c(c1)O/C(=C\c1ccco1)C2=O | 105% (inactive)
12 | CC(C)(C)OC(=O)N1CCN(c2ccc([N+](=O)[O-])cc2)CC1 | 93.8% (inactive)
13 | O=C(NC(=O)N1CCN(c2ccc([N+](=O)[O-])cn2)CC1)c1c(Cl)cccc1Cl | 106% (inactive)
14 | CCc1ccccc1NC(=S)N(Cc1ccc(OC)cc1)CC1CCC(C(=O)O)CC1 (stereo not drawn) | 101% (inactive)
15 | O=C(Cn1c(NCCO)nc2ccccc21)NCC(F)(F)F | 99.8% (inactive)
16 | COc1cc(C(=O)NNC(=S)NCc2ccco2)cc(OC)c1OC | 84% (inactive)
17 | Cc1ccc(C(=O)N/C(=C/c2cccnc2)C(=O)NCc2ccco2)cc1 | 99% (inactive)
18 | Cc1ccc(C(CC(=O)NCc2ccco2)c2ccccc2)c(O)c1 (stereo not drawn) | 91.1% (inactive)
19 | O=C(O)CSc1c2c(nc3cc(C(=O)Nc4cccc(C(F)(F)F)c4)ccc13)CCC2 | 103% (inactive)
20 | COc1cc(/C=C2/C(=O)c3cccc([N+](=O)[O-])c3C2=O)c(Br)cc1O | 106% (inactive)
21 | CCN(CC)c1ccc(NC(=O)CCS(=O)(=O)c2ccc(Br)cc2)c(C)c1 | 91.6% (inactive)
22 | CCOC(=O)C(C)N1C(=O)S/C(=C\c2ccc(-c3ccccc3C(=O)O)o2)C1=O (stereo not drawn) | 93.5% (inactive)

Row | Structure (SMILES) | viability
23 | CNC[C@H](O)c1ccc(O)c(O)c1 | 92.2% (inactive)
24 | CCN(CC)Cc1cc(O)c(CN(CC)CC)cc1O | 94.7% (inactive)
25 | COc1cccc(NC(=O)CSc2nnc(-c3ccco3)c(-c3ccco3)n2)c1 | 97% (inactive)
26 | CCOC(=O)CNc1nc2ccccc2n2c(C)nnc12 | 96.8% (inactive)
27 | COc1cc(NCCCNC(C)C)c2nccc(C)c2c1 | 85.1% (inactive)
28 | COc1cc(CC(=O)NCC(C)(C)N2CCOCC2)cc(OC)c1OC | 103% (inactive)
29 | C[C@H](NC(=O)c1ccco1)C(=O)Nc1cccc([N+](=O)[O-])c1 | 99.8% (inactive)
30 | COc1ccc(OC)c(N2C(=O)[C@@H]3C(c4ccccc4Cl)=NO[C@@H]3C2=O)c1 | 96% (inactive)
31 | CCN(C(=O)CN1CCN(c2ccc(O)cc2)CC1)c1c(N)n(Cc2ccccc2)c(=O)[nH]c1=O | 102% (inactive)
32 | COC1=C(Br)C(=O)c2nc(C)ccc2C1=O | 89.4% (inactive)
33 | CCOc1cccc(=O)c2c(C)n(CC(=O)c3ccccc3)c(C)c12 | 84.6% (inactive)
34 | COc1ccc(CNS(=O)(=O)c2cc(Br)cc3c2N(C(C)=O)C(C)C3)cc1 (stereo not drawn) | 94.4% (inactive)
35 | Cc1[nH]n(-c2nc(-c3ccccc3F)cc(=O)[nH]2)c(=O)c1CCO | 93.4% (inactive)
36 | COc1cc2ccccc2cc1C(=O)N1CCN(c2ccccc2O)CC1 | 87.3% (inactive)
37 | O=[N+]([O-])c1ccc2c(c1)S(=O)c1ccccc1-2 (stereo not drawn) | 102% (inactive)
38 | C/C(=N\Nc1ccc([N+](=O)[O-])cc1[N+](=O)[O-])c1cc2c(ccc3ccccc32)oc1=O | 108% (inactive)
39 | CC1=Nc2cccc3cccc(c23)N1 | 97% (inactive)
40 | CCS(=O)(=O)N1CCN(C(=O)c2cccc3ccccc23)CC1 | 91% (inactive)
41 | O=c1c(O)cccc2cc(O)c(O)c(O)c12 | 91.7% (inactive)
42 | CC12CCC(C(=O)Nc3ccc(Br)cn3)(OC1=O)C2(C)C (stereo not drawn) | 99.9% (inactive)
43 | COc1ccc(S(=O)(=O)N2CCC(C(=O)NCc3cccnc3)CC2)cc1Cl | 96% (inactive)
44 | O=C(Nc1ccc(C(=O)N2CCOCC2)cc1)c1ccccc1[N+](=O)[O-] | 84.2% (inactive)

Row | Structure (SMILES) | viability
45 | O/C=c1\ccc2cccc3nc(C(F)(F)F)nc1c23 | 102% (inactive)
46 | Cc1ccc(C)c(NC(=S)NCc2ccccc2)c1 | 95.1% (inactive)
47 | Cc1ccc(C(=O)NNS(=O)(=O)c2ccccc2[N+](=O)[O-])cc1 | 94.8% (inactive)
48 | CN(C)c1ccc(N2C(=O)CSC2=S)cc1 | 104% (inactive)
49 | CC(C)C(C)NC(=O)COc1ccc(S(=O)(=O)N2CCOCC2)cc1Cl (stereo not drawn) | 95.4% (inactive)
50 | O=C1CC(Nc2ccc(N3CCOCC3)cc2)C(=O)N1CCc1ccccc1 (stereo not drawn) | 87.8% (inactive)
51 | O=C(CNC(=O)c1ccc(Cl)cc1Cl)OCc1nnc(-c2ccccc2Br)o1 | 95.6% (inactive)
52 | CCOC(=O)/C=C1\SC(C)C(=O)N1CC(=O)N(CCC#N)c1ccccc1 (stereo not drawn) | 90.8% (inactive)
53 | CC(C)CC(NC(=O)/C(=C/c1ccco1)NC(=O)c1ccc(Br)o1)C(=O)O (stereo not drawn) | 101% (inactive)
54 | CCC(C)(C)NC(=O)C(c1ccc(F)cc1)N(Cc1ccco1)C(=O)c1cnccn1 (stereo not drawn) | 92.5% (inactive)
55 | O=C(Cc1csc(N2CCOCC2)n1)N/N=C/c1ccc(O)c(O)c1O | 108% (inactive)
56 | O=C(CCN1CCN(c2ccccc2)CC1)N/N=C/c1ccc(O)c(O)c1O | 102% (inactive)
57 | CC1CCCN(CC(O)CN2CCN(CC(O)CN3CCCC(C)C3)C(C)C2)C1 (stereo not drawn) | 101% (inactive)
58 | COC(=O)c1ccccc1NC(=O)CCS(=O)(=O)c1ccc(Br)cc1 | 87.6% (inactive)
59 | COc1cccc(NC(=O)CN(C)C(=O)CCCc2nc3ccccc3s2)c1 | 101% (inactive)
60 | COC(=O)C1=C(O)/C(=C\c2ccc(CNC(=O)C(=O)Nc3ccc(C)c(C)c3)o2)N=C1C | 95.5% (inactive)
61 | Cc1cn(C2CCCCO2)c(=O)[nH]c1=O (stereo not drawn) | 107% (inactive)
62 | O=C(CCCN1C(=O)/C(=C\c2ccco2)SC1=S)Nc1ccc2ccccc2c1 | 80.9% (inactive)
63 | CC(=C\c1ccco1)/C=C1/SC(=S)N(CC(=O)O)C1=O | 110% (inactive)
64 | COc1ccc(NC(=O)c2cccnc2C(=O)O)c(OC)c1 | 103% (inactive)
65 | COC(=O)c1ccccc1NC(=O)CNC(=O)c1ccc(OC)cc1 | 82.8% (inactive)
66 | COc1ccc(CNC(=O)c2sc3nc4c(c(C(F)(F)F)c3c2N)CCC4)cc1OC | 96.3% (inactive)

Row | Structure (SMILES) | viability
67 | O=C(O)c1c2c(nc3ccc(Cl)cc13)CCC2 | 99.5% (inactive)
68 | Cc1ccc(C(c2nnnn2CC2CCCO2)N2CCN(C)CC2)cc1 (stereo not drawn) | 107% (inactive)
69 | O=[N+]([O-])c1cc2oc3c(c2c(C=NCc2ccncc2)c1O)CCCC3 | 110% (inactive)
70 | COc1cc2c3c(c1OC)C1(C=CC(=O)C=C1)CC3N(C(=O)CCC(=O)O)CC2 (stereo not drawn) | 103% (inactive)
71 | Oc1ccc(-c2cn3c(n2)SCC3)cc1O | 97.9% (inactive)
72 | COc1ccc(O)c(N)c1 | 99.5% (inactive)
73 | COc1ccc(OC)c(N/C(C)=C/C(=O)c2ccc(C)o2)c1 | 89.8% (inactive)
74 | O=C(CCCCl)Nc1nc(-c2ccc3c(c2)OCCO3)cs1 | 98.4% (inactive)
75 | CCCCCC#CCC#CCC#CCC#CCCCC(=O)O | 83% (inactive)
76 | CC(=O)Nc1cccc(-c2cc(-c3c(Cl)cccc3Cl)no2)c1 | 95.7% (inactive)
77 | COc1ccc(NC(=O)/C=C/c2ccc(S(=O)(=O)N3CCOCC3)cc2)cc1 | 97.8% (inactive)
78 | Cc1cc(-c2n[nH]c(=S)n2/N=C/C=C/c2ccco2)n[nH]1 | 108% (inactive)
79 | COc1ccc(C)cc1NC(=O)COC(=O)CCC(=O)c1cccs1 | 106% (inactive)
80 | N#Cc1ccccc1CN1C(=O)S/C(=C/c2cccn2-c2ccc(C(=O)O)cc2)C1=O | 109% (inactive)
81 | O=C(NCC(c1ccco1)N1CCCC1)c1cccc(S(=O)(=O)N2CCCCC2)c1 (stereo not drawn) | 89.7% (inactive)
82 | COc1cc(C(C2C(=O)CC(C)(C)CC2=O)C2C(=O)CC(C)(C)CC2=O)cc(OC)c1OC | 96% (inactive)
83 | COCCNC(=O)Nc1ccc2nc(-c3ccco3)c(-c3ccco3)nc2c1 | 114% (inactive)
84 | O=C(NC1CC1)c1cc(-c2ccco2)nc2ccccc12 | 87.3% (inactive)
85 | CC(C)CN(C(=O)CN1CCN(S(=O)(=O)c2ccccc2)CC1)c1c(N)n(CC(C)C)c(=O)[nH]c1=O | 118% (inactive)
86 | COC(=O)[C@@]1(Cc2ccc(OC)cc2)[C@H]2c3cc(C(=O)N(C)C)n(C[C@H](O)CO)c3C[C@H]2CN1C(=O)c1ccccc1 | 83.2% (inactive)
87 | Cc1nc(C)c(C(=O)Nc2nc3c(C)cccc3s2)o1 | 92.6% (inactive)
88 | O=C(Nc1nnc(C2CC2)s1)c1ccc(S(=O)(=O)c2ccccc2)cc1 | 94.8% (inactive)

Row | Structure (SMILES) | viability
89 | S=c1[nH]nc(COc2ccc(Cl)cc2)o1 | 103% (inactive)
90 | CCCCCCNS(=O)(=O)c1ccccc1Br | 87% (inactive)
91 | Clc1ncnc2scc(-c3ccccc3)c12 | 84.7% (inactive)
92 | Nc1ccc(S(=O)(=O)c2cc(O)c3ccccc3c2O)cc1 | 89.9% (inactive)
93 | CCOC(=O)/C(C#N)=C/c1c(OCC)n(CC)c2ccccc12 | 91.8% (inactive)
94 | COc1ccc(CCN2C(=O)CC(Nc3ccc(N4CCOCC4)cc3)C2=O)cc1OC (stereo not drawn) | 96.4% (inactive)
95 | O=C1CCC(CCC(=O)N2CCCC(C(=O)c3ccc4c5c(cccc35)CC4)C2)=NN1 (stereo not drawn) | 81.3% (inactive)
96 | Nc1cc(N)c(OCC(F)(F)F)cc1OCC(F)(F)F | 98.8% (inactive)
97 | CC(=O)c1ccc2c(c1)C1C=CCC1C(c1ccncc1)N2 (stereo not drawn) | 86.5% (inactive)
98 | Cc1cccc(Cc2nnc(CCC(=O)N(C)C3CCOC3)o2)c1 (stereo not drawn) | 95.4% (inactive)
99 | CCCCn1c(N)c(N(CCC(C)C)C(=O)C2=NN(c3cc(C)ccc3C)C(=O)CC2)c(=O)[nH]c1=O | 89.7% (inactive)
100 | CNc1ccc(Br)cc(C(=O)/C=C/c2cc(OC)ccc2OC)c1=O | 82.2% (inactive)
101 | COc1ccccc1NS(=O)(=O)c1cccs1 | 92.4% (inactive)
102 | CN(C)S(=O)(=O)c1cccc(NC(=S)N/N=C/c2ccc(O)c(O)c2O)c1 | 92.7% (inactive)
103 | Cc1ccc(C=C2C(Cl)=C(Cl)C(Cl)=C2Cl)cc1 | 91% (inactive)
104 | COC(=O)COc1ccc(S(=O)(=O)Nc2ccc(C(N)=O)cc2)cc1C | 97.2% (inactive)
105 | O=C1CSC(c2cccnc2)N1Cc1cccnc1 (stereo not drawn) | 109% (inactive)
106 | Cc1cc(C)c(C(=O)/C=C/c2ccco2)c(=O)[nH]1 | 88.5% (inactive)
107 | N#CC(C#N)=Cc1cccn1-c1ccc(C(=O)O)cc1 | 101% (inactive)
108 | CCOC(=O)CN(C(=O)CSc1nnc(COc2ccc(OC)cc2)n1CC)c1ccccc1 | 87.8% (inactive)
